Bioassay records (PubChem BioAssay)
Rows were chosen to be rich in hits. Some 1.7% of all compounds tested hit in one or more screens of this group.
ABCB6 inh 2: ABCB6 transporter inhibitors, primary screen, K562-ABCB6 cells, flow cytometry, MLPCN library | K562-ABCB6 porphyrin accumulation, 1 h; active compounds read low | ATP-binding cassette sub-family B member 6 (Homo sapiens), Q9NP58 | AID 602162, 2011 | fluorescence ratio to DMSO, % at 10 µM | 0.19% of 360,000 active;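 active = fluorescence ratio to DMSO below 75%, the collection mean minus 3 SD; inconclusive = too few cells collected in the well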;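 also: signal is porphyrin accumulated inside mitochondria; lower ratio means ABCB6 inhibition with less porphyrin fluorescence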
NOD2 RIPK2 PPI: NOD2-RIPK2 binding disruptors in cells, primary screen, fluorescence, CHO cells, BLA complementation. Receptor-interacting serine/threonine-protein kinase 2 (Homo sapiens), O43353. CCF4 ratio. inhibition, % at 4.98 µM. 0.38% of 360,000 active; in the data active = inhibition above about 21%
Myeloid diff MLP: induction of myeloid progenitor differentiation, primary screen, cell-based, flow cytometry, MLPCN library; 1% of 360,000 active; calls only at 10 µM; ER-HoxA9 myeloid progenitors, lysozyme-GFP differentiation;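 active = normalized GFP-positive differentiation at or above the plate's own cutoff, the solvent-only control mean plus 3 SD; inconclusive = no clear call, values can overlap the other calls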;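 also: cells exposed to compound for four days before flow analysis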
TLR4 MyD88 comp: inhibitors of TLR4-MyD88 association in cells, primary screen, cell-based, HeLa CL3-4, BLA complementation, FRET ratio; HeLa CL3-4 TLR4/MyD88 BLA complementation; inhibition, % at 8.4 µM; AID 861, 2007; Toll-like receptor 4 (Homo sapiens) + Myeloid differentiation primary response protein …; 0.18% of 200,000 active; in the data active = inhibition above about 25%
TLR9-MyD88 block: inhibitors of TLR9-MyD88 association in cells, primary screen, cell-based, CHO, BLA complementation, fluorescence. Toll-like receptor 9 (Homo sapiens) + Myeloid differentiation primary response protein …. CCF4 FRET ratio. inhibition, % at 4.98 µM. 0.21% of 340,000 active. AID 504734, 2011;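 active = inhibition above the mean over all tested compounds plus 3 SD, cut at about 21% in these data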
Hits are given with their value; - = inactive; ? = inconclusive; . = no result given; + = active, no number; ! = not confirmed by another sample.

SMILES	ABCB6 inh 2	NOD2 RIPK2 PPI	Myeloid diff MLP	TLR4 MyD88 comp	TLR9-MyD88 block
CN1c2cccc3cccc(c23)N(C)C1c1cccs1	-	-	-	-	-
CCc1c(C)nc(SCC(=O)NNC(=O)c2ccco2)[nH]c1=O	-	-	+	.	-
CC1(C(=O)NS(=O)(=O)c2ccc(Cl)cc2)CCN1C(=O)CCc1cccs1 (centres undefined)	-	-	-	.	.
Cc1c2ccccc2nc2c(F)c(NC(C)C)c(F)c(F)c12	-	-	+	-	-
COC1=CC(=O)c2ccccc2C1=O	-	-	-	.	-
COC(=O)c1ccc(CSc2nc3scc(-c4cccs4)c3c(=O)[nH]2)o1	59	-	-	-	-
Nc1ncnc2c1ncn2[C@@H]1O[C@H](CNCC#Cc2ccccc2)[C@@H](O)[C@H]1O	-	-	+	.	-
CC(=Nc1ccccc1)C1=C(O)CSC1=O	-	-	-	-	-
COC(=O)[C@@]12CCCCN1[C@H](c1ccc(-c3ccc(OC)cc3)cc1)[C@H]1C(=O)N(C)C(=O)[C@H]12	-	-	+	.	-
CNc1ccc(-c2cc(OC)ccc2OC)cn1	-	-	-	.	.
Cc1cc(Cl)c(S(=O)(=O)Nc2ccc3c(c2)OCCO3)cc1OCC(=O)NC1CCCCC1	73.0	-	-	-	-
COc1cccc(N2CCN(C(=O)CCc3nnc4ccc(N5CCCC5)nn34)CC2)c1	-	-	-	.	-
COc1ccc(OC)c(S(=O)(=O)ON2C(=O)c3ccccc3C2=O)c1	-	-	+	.	-
COc1ccc([C@@H]2[C@@H]3C(=O)N(C(C)(C)C)C(=O)[C@@H]3[C@]3(C)C(=O)N(c4ccccc4)C(=O)N23)cc1	-	-	+	.	-
COc1ccc(OCC(=O)Nc2ccc(N3CCN(C(=O)c4ccccc4C)CC3)cc2)cc1	-	-	+	-	-
Cc1ccn2c(NC(C)(C)C)c(-c3cccs3)nc2c1	-	-	-	-	-
COc1ccc(N=C2SCC(=O)N2Cc2ccccc2)cc1	-	-	+	-	-
O=c1[nH]c2ccccc2c2nc3ccccn3c12	-	-	-	-	-
CCOC(=O)c1c(-c2ccc(C)o2)csc1NC(=O)CSc1nncs1	-	22	-	-	-
CN1CCN(S(=O)(=O)c2cccc(C(=O)Nc3cc(C(F)(F)F)ccc3N3CCCCC3)c2)CC1	-	-	+	.	-
COc1cc2c(cc1NC(=O)c1cc(-c3ccccn3)nc3ccccc13)oc1ccccc12	-	-	-	-	-
C/C(Cl)=C\Cn1c(NCCc2ccccc2)nc2c1c(=O)n(C)c(=O)n2C	-	-	+	-	-
CN(C)c1ccc(CNC(=O)C2CCN(S(=O)(=O)c3ccc4c(c3)CCCC(=O)N4)CC2)cc1	-	-	+	.	-
N#Cc1ccccc1COC(=O)c1cccc(S(=O)(=O)N2CCCC2)c1	-	-	-	.	-
Cc1nn(-c2ccccc2)c(N)c1C1(O)C(=O)N(C(C)C)c2ccccc21 (centres undefined)	-	-	-	-	-
SMILES	ABCB6 inh 2	NOD2 RIPK2 PPI	Myeloid diff MLP	TLR4 MyD88 comp	TLR9-MyD88 block
CSc1ccc(C=NNc2ccc(S(=O)(=O)Nc3ccccc3C(=O)O)cc2[N+](=O)[O-])cc1	-	-	+	.	-
COc1ccc2c(C)cc(N3CCOCC3)nc2c1	-	-	-	-	-
COc1ccc(OCCN2C(=O)c3ccccc3C2=O)cc1	-	-	-	-	-
O=C(/C=C/N1CCOCC1)c1cc2ccccc2o1	-	-	-	-	-
O=C1CCCCC(=O)N(c2ccccc2)c2ccccc21	-	-	+	-	-
Cc1ccc2nc3c(cc(C(N)=S)c(=N)n3CCCOC(C)C)c(=O)n2c1	-	-	+	-	-
COc1ccc(N2CCN(C(=O)C(=O)c3cn(CC(=O)N4CCCCCC4)c4ccccc34)CC2)cc1	-	-	+	.	-
CCOC(=O)c1ccc(N=c2sc(C(=O)OC)cc(=O)n2Cc2ccc3c(c2)OCO3)cc1	-	-	-	-	-
